In PubChem BioAssay AID2288 (National Center for Advancing Translational Sciences (NCATS), 2010):
Among all 340,000 compounds or so, fewer than 10 were called active. Roughly 2% stayed inconclusive and do not appear here. Calls follow the shape of the dose curve; as a rule, active = well fitted curve in the direction sought with a large enough effect; inconclusive = small, poorly fitted or top-dose-only effect, or another doubt; inactive = no such curve, though single readings can be large or run the other way. The list is a sample of the results.

Assay: qHTS Assay for Modulators of miRNAs and/orActivators of miR-21;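 also: % of control where 0% means no effect; miR-21 action dims this reporter so a rising signal means less miR-21 action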
Conditions: HeLa miR-21 FLuc reporter, luciferase, 48 h; series mostly up to 38.3 µM; activity change, positive = activation: at the top concentration
Source text: MLSCN Grant: 1 R21 NS059478-01 Assay Provider: Qihong Huang, The Wistar Institute NCGC Assay Overview: MicroRNAs (miRNAs) are endogenously encoded small (~20-25 nucleotides), nonprotein-coding RNAs that are involved in post-transcriptional repression of target messenger RNAs (mRNAs) (Le and Hannon, 2004). Estimated to be involved in the regulation of 30% of all protein-coding mRNAs (Filipowicz et al., 2008), miRNAs play a significant role in many biological processes including cellular differentiation and tissue development (Ghildiyal and Zamore, 2009).
NCGC Assay Protocol Summary: Reagents: HeLa cells stably expressing firefly luciferase (FLuc) under the control of a CMV promoter (upstream) and a miR-21 binding sequence directly downstream of the gene. These cells endogenously express miR-21. Control compounds used were compound C3 (provided by collaborator), N6-phenyladenosine (MP Biomedicals, 0215379625), and DMSO. Assay Summary: 6uL of HeLa miR-21-FLuc cells in assay buffer (DMEM, Invitrogen #21063-029; 10% FBS, HyClone #SH30071.03) were dispensed at 2000cells/well (3.3 x 10^5 cells/mL) into Greiner solid-white TC-treated 1536-well plates using a Multidrop Combi (Thermo Fisher Scientific). Plates were incubated for one hour at 37 degree Celsius, 95% humidity, 5% CO2. These assay plates were then treated with 23nL of compound or DMSO using a Kalypsys pin tool, which allows for delivery of a 24-point titration of each compound to the assay plate, with a final compound concentration ranging from approximately 40uM to 5pM. Assay plates were then incubated for 48 hours. After incubation, plates were allowed to come to RT for one hour prior to delivery of 3uL of 3X luciferase detection reagent. After a 15 minute incubation to allow for cell lysis, luciferase activity was measured using a ViewLux CCD imager (PerkinElmer), with an average exposure time of 2-12 seconds. Keywords: NIH Roadmap, MLPCN, MLSMR, qHTS, miR-21, microRNA, firefly luciferase, FLuc.

Activity change, positive = activation, inactive:
CC(C)Cn1c(-c2ccc(S(=O)(=O)N3CCOCC3)cc2)csc1=Nc1cc(Cl)ccc1Cl -1.77%
O=C(Cc1ccc(Cl)cc1)NCC(c1cccs1)S(=O)(=O)c1ccc(Cl)cc1 (stereo not given) 14.4%
COc1cc(OC)c(NC(=O)c2cnc(N3CCCC3)nc2C)cc1Cl -8.6%
Cc1ccc(C(=O)COC(=O)C(Cc2c[nH]c3ccccc23)NC(=O)c2ccc(Br)cc2)cc1 (stereo not given) -3.65%
Cc1cc(N2CCN(c3cccc(C(F)(F)F)c3)CC2)n2nc(-c3ccccc3)nc2n1 1.74%
CCCNC(=O)c1ccc(Cn2c(SCC(N)=O)nc3ccccc3c2=O)cc1 -24.5%
Cn1c(=O)c(C(=O)O)nn(-c2ccccc2)c1=O 3.23%
Cc1ccc(OCC(=O)Nc2ccc(OCc3cc(=O)n4c(C)csc4n3)cc2)cc1C -2.25%
COc1cc(OC)c(NC(=O)c2c3c(nn2C)-c2ccccc2SC3)cc1Cl 1.84%
COC(=O)c1ccccc1NC(=O)Cn1c(=O)n(-c2cccc(C(F)(F)F)c2)c(=O)c2c(C)c(C)sc21 0.641%
Brc1ccc2c(c1)NC(c1cccnc1)=NC(c1ccccc1)=N2 -10.5%
CCOC(=O)c1cc(-c2ccccc2)n(CCC(=O)Nc2ccccc2CC)c1C -4.44%
COc1ccccc1-c1nnc(C2CCN(C(=O)c3ccc(Cl)cc3)CC2)o1 -3.37%
CCCCN(C)c1nnc(NC(=O)Nc2ccc(Br)c(C)c2)s1 -3.2%
CCOC(=O)Cn1c(=O)n(C2CCCCC2)c2nc(-c3cccc(OC)c3)nc(C(N)=O)c21 -0.638%
Cc1cc(C)c(NC(=O)CCc2c(C)nc3c(c(C)nn3C(C)(C)C)c2C)c(C)c1 4.5%
O=C(NC1CC(=O)N(c2ccc(F)cc2)C1)c1ccc(S(=O)(=O)N2CCCC2)cc1 (stereo not given) -5.5%
Cc1ccc(-c2nnc(Nc3ccc(OCC(N)=O)cc3)c3ccccc23)cc1S(=O)(=O)NCC1CCCO1 (stereo not given) -3.57%
O=C(c1ccc(Br)cc1)N(Cc1cccs1)c1ccc(F)cc1 15.3%
CC1=C(C(=O)OCC2CCCCC2)C(c2c(F)cccc2Cl)CC(=O)N1 (stereo not given) -3.1%
Cc1ccc(OCCSc2nc(C)c(Cc3ccccc3)c(=O)[nH]2)cc1 -0.304%
CCOc1ccc(-c2cc(C)n3nc(C(=O)Nc4ccc(C)c(C)c4)cc3n2)cc1 -15.3%
Cc1ccc2oc3c(c(=O)c2c1)C(c1ccc(O)cc1)N(Cc1ccc2c(c1)OCO2)C3=O (stereo not given) 0.711%
COc1ccc(-c2cc(C(=O)Nc3sc4c(c3C(N)=O)CCCC4)no2)cc1 -12.6%
COc1cccc(-c2cc(C(=O)Nc3ccc(C)cc3)[nH]n2)c1 -37.4%
CCCCN(CC)CCCNC(=O)c1nn(C)c2c1CSc1ccccc1-2 -4.82%
Cc1ccccc1CNC(=O)c1cccc(NC(=O)c2nsc3ccccc23)c1 -48.8%
COc1cc(NC(=O)c2cc3ccc4cccnc4c3[nH]2)cc(OC)c1OC 1.22%
Cc1nnc(NC(=O)CSc2nc3c([nH]c4ccccc43)c(=O)n2-c2cccc(Cl)c2)s1 -7.48%
Cc1ccc2nc(COc3ccccc3NC(=O)Nc3ccc(F)c(Cl)c3)cc(=O)n2c1 -22.2%
COc1ccc(-c2nc(Cn3c(=O)cc(C)c4c(C)nn(-c5ccccc5)c43)c(C)o2)c(OC)c1 -21%
CCOCCCNC(=O)c1ccc2nc(CCc3ccccc3)oc2c1 -46.9%
CCOc1cc(CNC(=O)c2sc3ncnc(N(C)C4CCCCC4)c3c2C)ccc1OC 20.8%
Cc1ccc(C)c(Cn2c(C(=O)O)c(CNCc3cccs3)c3ccccc32)c1 5.44%
CCCN1CCN(CCCNC(=O)c2cnn(-c3ccc(C)cc3)c2-n2cccc2)CC1 1.18%
CCCCN(CC)C(=O)c1c[nH]c2ccc(S(=O)(=O)Nc3cccc(OC)c3)cc2c1=O 23%
Cc1c(-c2nc(-c3ccc4c(c3)OCO4)no2)nnn1-c1ccc(Br)cc1F -18%
O=C(NCc1cccnc1)C(=O)NCC(c1cccnc1)N1CCN(c2ccccc2)CC1 (stereo not given) -6.67%
Cc1ccccc1C(=O)NCc1nc(-c2ccc(Cl)cc2)no1 8.3%
CCOc1ccc(NC(=O)Cn2c(=O)n(CCCC(=O)NCc3ccc4c(c3)OCO4)c(=O)c3ccccc32)cc1 2.53%
CCOc1ccc(Nc2oc(/C=C/c3ccc(F)cc3)nc2C#N)cc1 -7.27%
CCOc1ccc(OCC)c(NC(=O)c2cc(C)nc3c2c(C)nn3-c2cccc(Cl)c2C)c1 -0.924%
COC(=O)c1ccc(NC(=O)CCc2c(C)nc3c(c(C)nn3-c3ccc(C)cc3)c2C)cc1 -1.39%
COc1cc(Cl)c(NC(=O)CC(C)S(=O)(=O)c2cc3c(cc2C)NC(=O)CO3)c(OC)c1 (stereo not given) -10.4%
Cc1ccc(CN2CCc3nc(N4CCN(C)CC4)ncc3C2)cc1 -0.868%
CCOC(=O)c1ccc2c(c1)N(Cc1cccc(OC)c1)C(=O)c1ccccc1S2(=O)=O 1.39%
COc1ccc(Cc2nc3ccc(C(=O)NCc4ccccc4C)cc3o2)cc1 2.75%
CCOC(=O)c1c(C)[nH]c(CCC(=O)NCCCN2CCN(c3cccc(Cl)c3)CC2)c1C 26.2%
Cc1ccc(SCC(=O)Nc2ccc3oc(-c4ccccc4F)nc3c2)cc1 -21.4%
CN(C(=O)CSc1nc2ccccc2n1Cc1ccccc1C#N)c1ccccc1 9.67%
CCc1nnc(SCc2nc(-c3cccc(C)c3)oc2C)c2cc3sc(C)cc3n12 0.608%
COc1ccccc1N1CCN(c2ncnc3onc(-c4ccc(F)cc4)c23)CC1 -4.41%
CC(C)Oc1ccc(CNC(=O)C2CCN(c3nc4ccccc4n(C)c3=O)CC2)cc1 1.16%
CC(C)c1ccc(NS(=O)(=O)c2ccc3[nH]cc(C(=O)NC4CCCC4)c(=O)c3c2)cc1 3.86%
Cc1ccc(-n2nc(C)c3c(C)cc(=O)n(CC(=O)Nc4ccc(C(C)C)cc4)c32)cc1 0.922%
O=C(NCCCO)c1nn(-c2ccc(Cl)cc2)nc1CO 4.39%
COc1ccccc1CNC(=O)CCCn1c(=O)c2ccccc2n(CC(=O)Nc2ccc(C)cc2Cl)c1=O 2.72%
COc1cccc(-n2c(=O)c3c(C)c(C(=O)N(C)C)sc3n(Cc3cccc(C)c3)c2=O)c1 -7.64%
CCOc1cccc2sc(N3CCN(C(=O)C4CC4)CC3)nc12 -4.33%
CCc1nn(CC(=O)N2CCN(c3ccc(Cl)cc3)CC2)c(=O)c2cc3occc3n12 -1.09%
CSc1ncc(C(=O)NCc2ccccc2Cl)c(C(F)(F)F)n1 -5.83%
COc1ccc(CC(=O)Nc2nnc3n2CCS3)cc1OC -0.241%
Cc1ccc(-c2nn(CCC(=O)Nc3ccc(Cl)c(Cl)c3)c(=O)c3ccccc23)cc1 4.57%
CCC(=O)Nc1ccccc1-c1nc2ccccc2n(CC(=O)Nc2ccc(C)c(C)c2)c1=O -3.9%
CCN1CCc2nc3sc(C(=O)Nc4ccccc4OC(F)(F)F)c(N)c3cc2C1 26.3%
CCOC(=O)c1cc(NC(=O)c2ccc(F)cc2)c(=O)n2c1oc1ccccc12 -9.24%
CCOc1ccc(N(CC)S(=O)(=O)N2CCCC(C(=O)NCc3ccc(SC)cc3)C2)cc1 (stereo not given) 27.8%
COc1ccc(CNC(=O)CSc2n[nH]c(-c3ccc(F)cc3)n2)cc1 17.4%
COc1ccc(CN2C(=O)C(NC(=O)c3cccc(C)c3)(C(F)(F)F)N=C2c2ccccc2)cc1 (stereo not given) -0.25%
Cc1c(Cl)cccc1NC(=O)C(=O)NCCc1csc2nc(-c3ccccc3F)nn12 21.8%
COCCNC(=O)CSc1c(C)cnc2c1c(=O)n(C)c(=O)n2C -1.95%
O=C(c1ccccc1F)N1CCC(c2nc3c(nnn3Cc3cccc(F)c3)c(=O)[nH]2)CC1 -3.46%
COc1ccc(OC)c(NC(=O)CSC2=Nc3ccccc3C3=NC(CC(=O)NCc4ccc(F)cc4)C(=O)N23)c1 (stereo not given) 0.599%
COc1ccccc1-c1nnc(SCC(N)=O)o1 -43.6%
COc1cc(NS(=O)(=O)c2ccc3c(c2)OCC(C(=O)N2CCCC2)O3)cc(OC)c1 (stereo not given) 8.58%
Cc1ccc(C)c(NC(=O)CSC2=Nc3ccccc3N=C(c3ccc(F)cc3)C2)c1 4.67%
Cc1cc(C)cc(NC(=O)Cc2csc(C)n2)c1 -1.74%
CCc1nccn1S(=O)(=O)c1cc(Br)ccc1Br -2.49%
CC(=O)Nc1ccc(NC(=O)CSc2nnc3c4cc(Br)ccc4n(C)c3n2)cc1 -3.89%
Cc1ccc(C)c(CNC(=O)c2cc3ccccn3n2)c1 0.252%
Cc1ccc(C)c(Cn2c(C)c(CNCc3ccc(F)cc3)c(C(=O)O)c2C)c1 4.63%
CCOC(=O)c1ccc(NC(=O)CSc2nc3c([nH]c4ccccc43)c(=O)n2C)cc1 -6.03%
CCc1ccc(-n2nnc(-c3nc(-c4ccccc4)no3)c2C)cc1 -68.1%
O=C(NCCCN1CCN(c2cccc(Cl)c2)CC1)c1nnc(Cc2ccc(F)cc2Cl)o1 23.8%
CCNC(=O)CC1C(=O)N(c2ccc(F)cc2)C(=O)N1Cc1ccc(C)cc1 (stereo not given) 3.25%
CCOC(=O)c1[nH]c(C)c(CCC(=O)NCc2ccccc2C)c1C 0.547%
COc1ccc(NC(=O)COCc2cc(-c3ccco3)on2)cc1 1.75%
O=C(CCSCc1cccc(F)c1)NCc1ccccc1 3.37%
CN(Cc1ccccc1)c1ccc(-c2nc(-c3ccccc3)no2)cc1[N+](=O)[O-] 0.0426%
Cc1ccc(C(=O)Nc2cc3c(cc2N2CCCC2)n(C)c(=O)c(=O)n3C)cc1 -7.41%
CCCOC(=O)c1c(NC(=O)c2cc3nc(-c4ccc(OC)cc4)cc(C(F)(F)F)n3n2)sc2c1CCCC2 -6.35%
Cc1ccc(-c2nc(CS(=O)(=O)CC(=O)NCc3ccccc3Cl)c(C)o2)cc1 3.02%
Cc1nn(C(C)C(=O)NCCc2ccccc2)c(=O)c2c1sc1ccccc12 (stereo not given) -34.9%
CCN(C(=O)Cn1cc(S(=O)(=O)N2CCN(c3ccccc3F)CC2)c2ccccc2c1=O)c1ccc(C)c(C)c1 3.6%
CCOC(=O)c1cccc(NC(=O)c2cc(S(=O)(=O)N3CCCC(C)C3)cn2C)c1 (stereo not given) 13.2%
